# Measurements reported in PubChem BioAssay AID652048 (National Center for Advancing Translational Sciences (NCATS), 2013).
# Several values for one entry are separate records, joined by “and”; a condition that tells them apart may be missing. Equal entries are not always repeated. Out of some 410,000 compounds screened, about 2,400 (0.59%) were called active. Cut-off read from the data, not from the text of the source: active = max activation above about 30%; inactive = the rest. Only a selection was taken, and actives are over-represented in it overall.
# Molecular target: D(3) dopamine receptor (Homo sapiens) (UniProt P35462)
# Assay: qHTS of D3 Dopamine Receptor Agonist: qHTS; note: 0% is about no effect
# Conditions: D3R DiscoveRx beta-arrestin cells, luminescence, 90 min; hits give high values
# Description: D3 DARs represent a very important target for the treatment of several neuropsychiatric disorders. Indeed, one of the most promising therapeutic applications for the D3 DAR is in the area of addiction and related disorders. […] These findings have been observed with a number of addictive substances including cocaine, amphetamine, nicotine, and alcohol. […] Antagonism of the D3 DAR may also be therapeutic in the treatment of schizophrenia or psychosis. […] Since the D3 DAR is expressed in areas of the CNS associated with the control of mood and emotion, it has been hypothesized that selective antagonism of the D3 DAR may be effective in treating psychosis without inducing the motor side effects typically seen with D2 DAR antagonists.
# This part of the project aims to discover novel agonist.
# NIH Chemical Genomics Center [NCGC]
# NIH Molecular Libraries Probe Centers Network [MLPCN]
# Assay Submitter (PI): David Sibley, NINDS
# Freshly passaged cells are plated in 1536 well white, solid bottom plates at a density of 1500 cells/well in 3microl of complete media. After an overnight incubation at 37 degrees C in 5% CO2, cells are loaded with 23nl of test compound from the compound library (as well as dopamine controls) using a 1536 pintool and incubated at 37 degrees C for 90 minutes. Two microliters of DiscoveRx reagent is then added to all cells, and they are incubated for an additional 30 - 60 minutes at room temperature. Following incubation, luminescence is measured on a ViewLux CCD-based luminometer reader using a 20 sec exposure time.
# D(3) dopamine receptor (Homo sapiens), sequence (P35462 whole entry, looked up): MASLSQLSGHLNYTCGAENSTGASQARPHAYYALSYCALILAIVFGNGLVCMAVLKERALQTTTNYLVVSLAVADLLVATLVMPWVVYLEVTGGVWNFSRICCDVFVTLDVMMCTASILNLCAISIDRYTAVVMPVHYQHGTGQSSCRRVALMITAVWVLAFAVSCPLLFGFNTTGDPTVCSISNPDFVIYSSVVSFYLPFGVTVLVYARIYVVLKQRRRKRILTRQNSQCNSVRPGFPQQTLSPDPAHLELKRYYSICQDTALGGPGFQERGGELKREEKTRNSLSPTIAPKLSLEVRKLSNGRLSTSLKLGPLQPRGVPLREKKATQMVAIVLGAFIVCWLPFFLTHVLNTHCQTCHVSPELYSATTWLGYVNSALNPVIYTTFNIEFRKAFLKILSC
row,Compound,max activation
1,CCCCC1C(=O)NC(=O)N(C2CCCCC2)C1=O (stereo not given),-3.28% (inactive)
2,C#C[C@]1(OC(=O)CCCCCC)CC[C@H]2[C@@H]3CCC4=CC(=O)CC[C@@H]4[C@H]3CC[C@@]21C,26.4% (inactive)
3,O=S(=O)(O)C(F)(F)C(F)(F)C(F)(F)C(F)(F)F,-6.51% (inactive)
4,O=P1(N(CCCl)CCCl)NC(OO)CCO1 (stereo not given),1.75% (inactive)
5,COc1cc(C[C@H](C)N)c(OC)cc1Br,-14.5% (inactive)
6,O=c1[nH]c(CN2CC=C(c3ccccc3)CC2)nc2scc(-c3cccs3)c12,53.9% (active)
7,COC1C(O)C(C)OC(OC2CCC3(C=O)C(CCC4C3CCC3(C)C(C5=CC(=O)OC5)CCC43O)C2)C1O (stereo not given),1.37% (inactive)
8,O=C1C[C@@H]2OCC=C3CN4CC[C@]56c7ccccc7N1[C@H]5[C@H]2[C@H]3C[C@H]46 (tested in a mixture with another compound),11.4% (inactive) and 8.18% (inactive)
9,COC12CC[C@@]3(C[C@@H]1C(C)(O)C(C)(C)C)[C@H]1Cc4ccc(O)c5c4[C@@]3(CCN1CC1CC1)[C@H]2O5 (stereo not given in full),6.77% (inactive)
10,C[C@]12CC[C@H](O)C[C@H]1CC[C@@H]1C2CC[C@]2(C)[C@@H](C3=CC(=O)OC3)[C@@H](O)C[C@]12O (stereo not given in full),51.5% (active)
